Active and inactive are the calls of the source. Rule for the calls: active = hit-call score of the fitted dose curve at least 0.9, where 1 is the maximum; inactive = score below 0.9.
Key:
[1] = ATG_E_Box_CIS: Attagene CIS-FACTORIAL HepG2 Assay for human Enhancer Box (E-box) (AID 2282936); conditions: HepG2 E-box cis-reporter transcription, actives raise or lower the signal
Outline: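 Endogenous transcription factor activity was sensed in human HepG2 liver cells through transfected cis-promoter reporter units. After 24 h of dosing, total RNA was reverse-transcribed and reporter cDNA resolved by capillary electrophoresis.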

[2] = ATG_M_61_CIS: Attagene CIS-FACTORIAL HepG2 Assay for M61 Transcription Factor (Internal Marker) (AID 2282937); conditions: HepG2 Attagene CIS-FACTORIAL M61 internal marker reporter; actives raise or lower the signal
Outline: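 Multiplexed reporter mRNA assay, HepG2 human hepatoma cells, 24 h treatment. Signal: FAM-labelled, HpaI-digested RT-PCR fragments by CE. Fit: bidirectional, baseline DMSO.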

[3] = ATG_EGR_CIS: Attagene CIS-FACTORIAL HepG2 Assay for human Early Growth Response 1 (EGR1) (AID 2282938); conditions: HepG2 Attagene CIS-FACTORIAL EGR reporter mRNA; actives raise or lower the signal
Outline: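 Multiplexed cis-reporter system in human hepatoma HepG2 cells, transiently transfected. Cells are dosed for 24 h; reporter transcripts are amplified, fluorescently tagged and sized by capillary electrophoresis, with DMSO as negative control.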

[4] = ATG_M_19_CIS: Attagene CIS-FACTORIAL HepG2 Assay for M19 Transcription Factor (Internal Marker) (AID 2282939); conditions: HepG2 Attagene CIS-FACTORIAL M19 internal marker reporter; actives raise or lower the signal
Outline: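 Transfect HepG2 with MRTU reporter library → dose chemical, 24 h → isolate total RNA, reverse-transcribe with oligo(dT) → PCR, 6-FAM label, HpaI cut (2 h, 37 C) → capillary electrophoresis. Bidirectional fit vs DMSO.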

[5] = ATG_ERE_CIS: Attagene CIS-FACTORIAL HepG2 Assay for Estrogen Response Element (ERE) (AID 2282940); conditions: HepG2 ERE cis-reporter, Attagene RNA transcript; actives raise or lower the signal
Outline: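 Transient MRTU transfection of human HepG2; cis-element promoters; 24 h dosing; total RNA → RT (oligo dT) → PCR → 6-FAM primer extension → HpaI digest → CE fluorescence. Bidirectional fit, DMSO baseline.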

[6] = ATG_Ets_CIS: Attagene CIS-FACTORIAL HepG2 Assay for human Erythroblast Transformation Specific (ETS) (AID 2282941); conditions: HepG2 ETS cis-reporter transcription, actives raise or lower the signal
Outline: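 Multiplexed reporter transcript profiling: HepG2, 24 h treatment, total RNA to cDNA, PCR, 6-FAM labelling, HpaI cut, capillary electrophoresis. Gain- or loss-of-signal fitted against DMSO.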

[7] = target: Hepatocyte nuclear factor 3-beta (Homo sapiens) (UniProt Q9Y261); test: ATG_FoxA2_CIS: Attagene CIS-FACTORIAL HepG2 Assay for human Forkhead box A2 (FOXA2) (AID 2282942); conditions: HepG2 cis-reporter transcription factor activity, 24 h; actives raise or lower the signal
Outline: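 Multiplexed cis-element reporter assay in transiently transfected HepG2. Twenty-four hours post-dosing, RNA was reverse-transcribed, amplified, FAM-labelled, HpaI-digested and separated by CE. Activity gain or loss relative to DMSO.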

[8] = ATG_FoxO_CIS: Attagene CIS-FACTORIAL HepG2 Assay for human Forkhead box O (FoxO) (AID 2282943); conditions: HepG2 Attagene cis-reporter, FoxO element, mRNA; actives raise or lower the signal
Outline: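 24 h chemical exposure, HepG2 with transient cis-MRTU transfection. RNA extraction, oligo(dT) RT, reporter-specific PCR, primer-extension labelling, HpaI digestion, CE fragment analysis; bidirectional fit, DMSO baseline.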

[9] = ATG_GATA_CIS: Attagene CIS-FACTORIAL HepG2 Assay for human GATA Binding Protein (AID 2282944); conditions: HepG2 GATA cis-element reporter, Attagene multiplex mRNA; actives raise or lower the signal
Outline: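 Transient MRTU transfection, HepG2, 24 h compound exposure. Total RNA → oligo(dT) RT → PCR → 6-FAM primer extension → HpaI cut → CE. Bidirectional fit vs DMSO.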

[10] = ATG_GLI_CIS: Attagene CIS-FACTORIAL HepG2 Assay for human Zinc Finger Protein GLI1 (AID 2282945); conditions: HepG2, Attagene cis-factorial reporter mRNA, GLI element; actives raise or lower the signal
Outline: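 HepG2 cells transiently transfected with cis-promoter multiplexed reporter units report endogenous transcription factor activity. After 24 h chemical exposure, reporter mRNA was quantified by RT-PCR, 6-FAM labelling, HpaI digestion and capillary electrophoresis, with bidirectional fitting against DMSO.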

[11] = target: Bile acid receptor (Homo sapiens) (UniProt Q96RI1); test: ATG_IR1_CIS: Attagene CIS-FACTORIAL HepG2 Assay for human Nuclear Receptor Subfamily 1 Group H Member 4 (NR1H4), IR1 submotif (AID 2282946); conditions: IR1 reporter transcription, actives raise or lower the signal
Outline: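 Readout: reporter transcript levels by RT-PCR with fluorescent capillary electrophoresis, from HepG2 cells transiently transfected with multiplexed cis-regulated reporters and dosed 24 h. Gain- or loss-of-signal fitted versus DMSO negative control.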

[12] = ATG_ISRE_CIS: Attagene CIS-FACTORIAL HepG2 Assay for human Interferon Regulatory Factor 1 (IRF1) binding to an Interferon-Stimulated Response Element (ISRE) (AID 2282948); conditions: HepG2 ISRE cis-reporter (Attagene), mRNA transcription readout; actives raise or lower the signal
Outline: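 Signal reflects induction or loss of ISRE-linked reporter mRNA in transiently transfected HepG2 cells after a 24 h treatment, detected by fluorescent RT-PCR fragments on capillary electrophoresis and normalised to DMSO.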

[13] = ATG_M_06_CIS: Attagene CIS-FACTORIAL HepG2 Assay for M06 Transcription Factor (Internal Marker) (AID 2282950); conditions: HepG2 Attagene CIS-FACTORIAL M06 internal marker reporter; actives raise or lower the signal
Outline: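 Read-out is fluorescence of labelled reporter cDNA fragments resolved by capillary electrophoresis after RT-PCR. Cells: HepG2 carrying transfected cis-promoter reporter units, treated 24 h. Gain or loss of signal fitted relative to DMSO.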

[14] = target: Hypoxia-inducible factor 1-alpha (Homo sapiens) (UniProt Q16665); test: ATG_HIF1a_CIS: Attagene CIS-FACTORIAL HepG2 Assay for human Hypoxia Inducible Factor 1 (HIF1A) (AID 2282951); conditions: HepG2 Attagene cis-factorial HIF1a reporter transcription; actives raise or lower the signal
Outline: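 Cis-element reporter constructs were transiently transfected into HepG2 cells, which were treated for 24 h; reporter RNA was reverse-transcribed, amplified, labelled and resolved by capillary electrophoresis.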

[15] = target: Hepatocyte nuclear factor 6 (Homo sapiens) (UniProt Q9UBC0); test: ATG_HNF6_CIS: Attagene CIS-FACTORIAL HepG2 Assay for human Hepatocyte Nuclear Factor 6 (HNF6) (AID 2282952); conditions: HepG2 Attagene cis-factorial HNF6 reporter transcription; actives raise or lower the signal
Outline: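 First, HepG2 cells were transfected with the multiplexed cis reporter library and dosed with chemical for 24 h. Next, RNA was reverse-transcribed, PCR-amplified and fluorescently labelled. Finally, HpaI-digested fragments were read by capillary electrophoresis.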

[16] = target: Heat shock factor protein 1 (Homo sapiens) (UniProt Q00613); test: ATG_HSE_CIS: Attagene CIS-FACTORIAL HepG2 Assay for human Heat Shock Transcription Factor 1 (HSE) (AID 2282953); conditions: HepG2 HSE cis-reporter, Attagene RNA transcription; actives raise or lower the signal
Outline: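 HepG2, transient MRTU transfection, cis-promoter reporters (endogenous TF activity). 24 h compound. RNA → oligo(dT) RT → PCR → 6-FAM primer extension → HpaI cut → CE. Bidirectional fit vs DMSO.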

[17] = ATG_MRE_CIS: Attagene CIS-FACTORIAL HepG2 Assay for human Metal Responsive Element (MRE) (AID 2282954); conditions: HepG2 MRE cis-reporter transcription, Attagene multiplex; actives raise or lower the signal
Outline: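 Cells were transfected with cis-promoter reporter transcription units, then dosed for 24 h. RNA was reverse-transcribed, amplified, fluorescently labelled and resolved by capillary electrophoresis, and activity was fitted in both directions relative to DMSO.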

[18] = ATG_M_32_CIS: Attagene CIS-FACTORIAL HepG2 Assay for M32 Transcription Factor (Internal Marker) (AID 2282949); conditions: HepG2 Attagene cis-factorial M32 reporter, mRNA; actives raise or lower the signal;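 note: background control marker of the multiplexed CIS panel rather than a real target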
Outline: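 HepG2 human liver cells transiently transfected with cis-promoter-driven multiple reporter transcription units, dosed 24 h. Reporter mRNA quantified by RT-PCR, FAM-labelled primer extension, HpaI digest and capillary electrophoresis; bidirectional fit versus DMSO baseline.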

[19] = ATG_PBREM_CIS: Attagene CIS-FACTORIAL HepG2 Assay for human Phenobarbital-responsive Enhancer Module (PBREM) (AID 2282955); conditions: HepG2 PBREM cis-reporter, Attagene multiplexed transcription; actives raise or lower the signal
Outline: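 Multiplexed cis-reporter readout in human hepatoma HepG2 cells; PBREM-regulated transcript quantified after 24 h exposure by fluorescent RT-PCR fragment analysis. Signal changes up or down fitted relative to DMSO.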

[20] = ATG_GRE_CIS: Attagene CIS-FACTORIAL HepG2 Assay for human Glucocorticoid Response Elements (GRE) (AID 2282947); conditions: HepG2 GRE cis-reporter, Attagene multiplex mRNA; actives raise or lower the signal
Outline: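 Cells (HepG2) bearing transfected cis-promoter reporter transcription units were treated with chemical for 24 hours. Reporter mRNA was measured via RT-PCR with capillary electrophoresis, and activity was fitted in both directions relative to DMSO.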

Measured: outcome

Chain of Hypoxia-inducible factor 1-alpha (Homo sapiens) (Q16665 whole entry, looked up): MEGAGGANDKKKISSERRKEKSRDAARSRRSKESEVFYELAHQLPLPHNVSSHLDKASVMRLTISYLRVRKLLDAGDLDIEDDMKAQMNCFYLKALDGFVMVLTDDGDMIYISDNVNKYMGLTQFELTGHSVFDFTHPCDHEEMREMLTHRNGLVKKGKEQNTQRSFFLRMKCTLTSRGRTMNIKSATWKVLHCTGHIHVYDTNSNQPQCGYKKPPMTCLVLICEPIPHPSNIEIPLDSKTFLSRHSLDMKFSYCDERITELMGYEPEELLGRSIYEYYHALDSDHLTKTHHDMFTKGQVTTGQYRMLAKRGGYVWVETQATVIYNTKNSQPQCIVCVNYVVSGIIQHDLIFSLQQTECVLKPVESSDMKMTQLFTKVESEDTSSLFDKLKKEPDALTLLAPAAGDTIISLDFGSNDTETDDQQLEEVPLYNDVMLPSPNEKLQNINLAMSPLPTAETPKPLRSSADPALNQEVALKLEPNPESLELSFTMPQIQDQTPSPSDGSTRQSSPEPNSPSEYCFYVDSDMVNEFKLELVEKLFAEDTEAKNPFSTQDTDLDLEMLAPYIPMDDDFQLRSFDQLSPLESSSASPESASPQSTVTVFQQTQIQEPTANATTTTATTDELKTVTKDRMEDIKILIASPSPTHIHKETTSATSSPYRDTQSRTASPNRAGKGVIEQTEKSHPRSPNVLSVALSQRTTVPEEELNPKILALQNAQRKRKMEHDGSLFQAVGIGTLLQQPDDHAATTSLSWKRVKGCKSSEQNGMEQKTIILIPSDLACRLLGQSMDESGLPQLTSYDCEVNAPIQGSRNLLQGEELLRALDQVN
Chain of Bile acid receptor (Homo sapiens) (Q96RI1 whole entry, looked up): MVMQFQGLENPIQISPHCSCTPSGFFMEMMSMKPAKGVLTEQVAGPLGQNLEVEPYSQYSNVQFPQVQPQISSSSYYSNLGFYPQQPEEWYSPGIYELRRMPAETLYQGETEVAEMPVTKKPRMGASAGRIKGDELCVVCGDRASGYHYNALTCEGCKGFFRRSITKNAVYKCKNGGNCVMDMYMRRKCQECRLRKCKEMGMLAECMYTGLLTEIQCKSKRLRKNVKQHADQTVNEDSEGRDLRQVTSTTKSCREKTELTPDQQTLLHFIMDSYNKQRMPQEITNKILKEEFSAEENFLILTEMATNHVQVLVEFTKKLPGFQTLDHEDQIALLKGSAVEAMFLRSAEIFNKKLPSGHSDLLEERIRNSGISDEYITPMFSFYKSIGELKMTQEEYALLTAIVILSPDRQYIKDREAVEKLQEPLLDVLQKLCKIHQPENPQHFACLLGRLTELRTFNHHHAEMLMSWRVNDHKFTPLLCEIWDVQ
Chain of Hepatocyte nuclear factor 6 (Homo sapiens) (Q9UBC0 whole entry, looked up, the tested form may be a part): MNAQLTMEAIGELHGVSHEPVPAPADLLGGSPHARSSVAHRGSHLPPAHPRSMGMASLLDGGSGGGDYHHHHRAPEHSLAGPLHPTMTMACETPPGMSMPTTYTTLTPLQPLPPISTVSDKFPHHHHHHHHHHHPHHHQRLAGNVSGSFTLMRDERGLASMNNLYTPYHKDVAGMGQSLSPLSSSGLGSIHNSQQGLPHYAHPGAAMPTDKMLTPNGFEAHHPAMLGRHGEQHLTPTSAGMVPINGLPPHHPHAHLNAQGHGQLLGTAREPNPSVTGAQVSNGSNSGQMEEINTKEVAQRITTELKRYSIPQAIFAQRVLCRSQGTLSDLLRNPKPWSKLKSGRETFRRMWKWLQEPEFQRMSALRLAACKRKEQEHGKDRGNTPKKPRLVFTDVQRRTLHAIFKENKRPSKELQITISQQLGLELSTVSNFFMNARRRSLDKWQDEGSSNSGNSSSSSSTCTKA
Chain of Heat shock factor protein 1 (Homo sapiens) (Q00613 whole entry, looked up): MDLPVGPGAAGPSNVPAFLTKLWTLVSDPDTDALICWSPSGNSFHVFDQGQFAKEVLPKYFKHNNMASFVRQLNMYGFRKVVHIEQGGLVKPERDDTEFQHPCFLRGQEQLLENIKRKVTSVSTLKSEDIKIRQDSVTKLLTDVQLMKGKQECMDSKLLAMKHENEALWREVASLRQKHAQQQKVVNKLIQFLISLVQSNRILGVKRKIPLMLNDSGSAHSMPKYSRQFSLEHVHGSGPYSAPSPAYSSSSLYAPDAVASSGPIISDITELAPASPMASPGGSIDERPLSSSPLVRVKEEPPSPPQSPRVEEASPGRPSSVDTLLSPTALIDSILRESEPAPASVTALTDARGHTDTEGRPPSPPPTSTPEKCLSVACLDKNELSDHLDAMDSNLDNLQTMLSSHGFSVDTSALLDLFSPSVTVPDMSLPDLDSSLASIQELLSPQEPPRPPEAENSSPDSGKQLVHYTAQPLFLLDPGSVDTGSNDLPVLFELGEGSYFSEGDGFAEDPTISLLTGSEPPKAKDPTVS
Chain of Hepatocyte nuclear factor 3-beta (Homo sapiens) (Q9Y261 whole entry, looked up): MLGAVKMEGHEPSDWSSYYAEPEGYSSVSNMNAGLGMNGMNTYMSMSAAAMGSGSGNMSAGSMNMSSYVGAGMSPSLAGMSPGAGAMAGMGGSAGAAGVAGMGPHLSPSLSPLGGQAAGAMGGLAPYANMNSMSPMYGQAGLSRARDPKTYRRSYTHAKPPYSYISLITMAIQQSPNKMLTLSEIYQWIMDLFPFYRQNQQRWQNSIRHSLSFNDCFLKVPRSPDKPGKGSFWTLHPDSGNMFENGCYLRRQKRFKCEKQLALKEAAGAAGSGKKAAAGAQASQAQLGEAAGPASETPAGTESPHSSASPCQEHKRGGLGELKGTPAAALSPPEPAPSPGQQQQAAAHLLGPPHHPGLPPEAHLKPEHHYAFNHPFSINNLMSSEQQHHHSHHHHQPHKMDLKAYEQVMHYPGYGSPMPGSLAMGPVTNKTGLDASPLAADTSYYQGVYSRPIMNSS

Nc1cccc(C(F)(F)F)c1
not listed: [18] | [19] | [20]
inactive: all other assays above

Cc1cc(C)c(C)cc1C
not listed: [19] | [20]
inactive: all other assays above

CC(C)COC(=O)C=Cc1ccccc1
not listed: [20]
inactive: all other assays above

COCCCOCCCOC
not listed: [20]
inactive: all other assays above

N=c1ccn2c(n1)O[C@H]1[C@H](O)[C@@H](CO)O[C@H]12
not listed: [11] | [19]
inactive: all other assays above

CC(=O)c1ccc2c(c1)CCCC2
not listed: [11]
inactive: all other assays above

O=C(OCC1CCC2OC2C1)C1CCC2OC2C1 (configuration not stated)
not listed: [11] | [16]
inactive: all other assays above

S=C(NC1CCCCC1)NC1CCCCC1
not listed: [11]
inactive: all other assays above

Source: PubChem BioAssay (EPA / NIEHS)
